# Assay results from the supplement of paper PMC9135407.
# Several values for one entry are separate records, joined by “and”; a condition that tells them apart may be missing. Equal values may be shown once. Where a name gives a salt, the structure may show the parent alone. The whole screen tested about 5,800 compounds, of which about 620 (11%) showed activity. The full list was thinned out, with actives kept by preference. A number with no mark means an inactive call.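 The calls were made as follows: active = score above a cut-off or among the top three wells of a plate; in these data no inactive exceeds 0.85.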
# Tested on: primary human hepatic stellate cells (donor 1)
# Test: scaled lipid accumulation score (0 = DMSO-like, 1 = nortriptyline-like); higher = stronger HSC inactivation (lipid re-accumulation), active = hit call of the paper
# Conditions: 48 h
# Procedure: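 Primary lipid accumulation screen in primary human hepatic stellate cell myofibroblasts (donor 1, passage 8) in 384-well plates. 100 nL of library compound was pin-transferred into 30 µL medium in duplicate, and cells were treated for 48 h. The 'Scaled' score combines distance from plate baseline, toxicity and reproducibility penalties, and is normalised to nortriptyline (positive) and DMSO (negative) controls on each plate. A hit is defined as scaled >0.85 or among the top 3 wells per plate.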
# [1] = library stock concentration: 10 mM
# [2] = library stock concentration: 1 mM
# [3] = library stock concentration: 3.33 mM
# [4] = library stock concentration: 6.9 mM
smiles,measurement,setting,value
"COc1ccc2[nH]c3c(c2c1)CCNC3 [6-Methoxy-1,2,3,4-tetrahydro-9H-pyrido[3,4b] indole]",scaled lipid accumulation score,[1],0.691
COc1ccc2[nH]cc(C3=CCNCC3)c2c1.COc1ccc2[nH]cc(C3=CCNCC3)c2c1.O=C(O)CCC(=O)O,scaled lipid accumulation score,[1],1.68 (active)
O=c1ccc2[nH]cc(C3=CCNCC3)c2[nH]1,scaled lipid accumulation score,[1],0.084 and ≤ -0.006
CCCOc1ccc2[nH]cc(C3=CCNCC3)c2n1,scaled lipid accumulation score,[1],0.748
N#Cc1ccc(N2CCN(C(=O)COc3ccc4[nH]cc(CCN)c4c3)CC2)cc1 [Donitriptan hydrochloride],scaled lipid accumulation score,[1],≤ 0
CN1CC[C@@H]2CN3CCc4cccc(c43)[C@@H]2C1 [SDZ SER 082 fumarate],scaled lipid accumulation score,[1],≤ -0.006
CCCCCC(=O)N[C@H]1CCOC1=O [N-hexanoyl-L-Homoserine lactone],scaled lipid accumulation score,[2],≤ 0
CO[C@H](C/C=C\C=C\CC/C=C/C[C@H](C)/C=C/C(=C\C(=O)O)CC(=O)O)/C(C)=C\C=C(/C)C(=O)O [Bongkrekic acid],scaled lipid accumulation score,[2],≤ -0.014
N#CC(C#N)=Cc1ccc(O)cc1 [Tyrphostin-8],scaled lipid accumulation score,library stock concentration: 29.4 mM,≤ -0.012
CC(Cc1ccc(OCC(=O)O)cc1)NCC(O)c1cccc(Cl)c1 (configuration not stated),scaled lipid accumulation score,[1],0.056
COc1cc2c(cc1O)[C@@H]1Cc3ccc(OC)c(O)c3CN1CC2 [Scoulerine],scaled lipid accumulation score,,0.07
"COc1ccc(CC2c3cc(OC)c(OC)cc3CCN2C)cc1OC (racemic) [Laudanosine (R,S)]",scaled lipid accumulation score,,≤ 0
COc1cc2c(cc1O)C(CCc1ccc(Cl)cc1)N(C)CC2.Cl (configuration not stated),scaled lipid accumulation score,[1],0.872 (active)
C/C1=C/C(=O)O[C@@H]2C[C@@H](CC[C@H](C)/C=C\CC1)O[C@@](O)([C@@H]1CSC(=O)N1)C2 [Latrunculin B],scaled lipid accumulation score,library stock concentration: 12.6 mM,0.632
CCCCC/C=C\C/C=C\C/C=C\C/C=C\CCCC(=O)N[C@@H](C)CO [S-1 Methanandamide],scaled lipid accumulation score,[2],≤ 0
CN1C2CC(=O)CC1C(O)C2 (configuration not stated) [6-Hydroxytropinone],scaled lipid accumulation score,,≤ 0
CN1[C@@H](C[C@@H](O)c2ccccc2)CCC[C@H]1C[C@H](O)c1ccccc1 [Lobelanidine hydrochloride],scaled lipid accumulation score,,0.194
O=C(O)C1=CCCN(CCOC(c2ccc(C(F)(F)F)cc2)c2ccc(C(F)(F)F)cc2)C1 [CI 966 hydrochloride],scaled lipid accumulation score,[1],≤ -0.006
CC1=C(O)C(=O)C=C2C1=CC=C1[C@@]2(C)CC[C@@]2(C)[C@@H]3C[C@](C)(C(=O)O)CC[C@]3(C)CC[C@]12C [Celastrol] [listing 1 of 2 here],scaled lipid accumulation score,library stock concentration: 80 uM,0.019
same,scaled lipid accumulation score,library stock concentration: 400 uM,0.093
same,scaled lipid accumulation score,[1],0.392
O=C1C=C2C(C(C)=C1O)=CC=C3[C@]2(CCC4([C@@H]5C[C@@](CC[C@@]5(CC[C@]34C)C)([C@@](O)=O)C)C)C (some centres not stated) [Celastrol],scaled lipid accumulation score,library stock concentration: 2 mM,1.14 (active)
same,scaled lipid accumulation score,[1],1.14 (active)
CC1=C(O)C(=O)C=C2C1=CC=C1[C@@]2(C)CC[C@@]2(C)[C@@H]3C[C@](C)(C(=O)O)CC[C@]3(C)CC[C@]12C [Celastrol] [listing 2 of 2 here],scaled lipid accumulation score,[2],1.34 (active)
CN1CCN(C(=O)O[C@H]2c3nccnc3C(=O)N2c2ccc(Cl)cn2)CC1,scaled lipid accumulation score,[1],0.134
CN1CCN(C(=O)O[C@H]2c3nccnc3C(=O)N2c2ccc(Cl)cn2)CC1 [Eszopiclone],scaled lipid accumulation score,[1],≤ 0
C#CCN[C@H](C)Cc1ccccc1 [R-(-)-Desmethyldeprenyl hydrochloride],scaled lipid accumulation score,[1],≤ 0
CC[C@@H]1C=CC=CC[C@H](C)[C@@H](O)[C@@H](C)C(=O)[C@H](C)[C@@H](O)[C@H](C)C(=O)[C@H](C)[C@@H](O)[C@H](C)C=CC(=O)O[C@H]2[C@@H](C)[C@@H](CC1)O[C@@]1(CC[C@@H](C)[C@@H](C[C@H](C)O)O1)[C@@H]2C,scaled lipid accumulation score,[1],≤ 0
CN1[C@@H]2CC[C@H]1C[C@@H](OC(=O)[C@H](CO)c1ccccc1)C2 [Hyoscyamine],scaled lipid accumulation score,[3],≤ 0
same,scaled lipid accumulation score,[4],≤ -0.001
same,scaled lipid accumulation score,[1],≤ 0 and 0.017
CCC(Oc1ccc(Cl)cc1)C(=O)OC1CC2CCC(C1)N2C.O=C(O)/C=C\C(=O)O (configuration not stated) [SM-21 maleate],scaled lipid accumulation score,[1],0.886 (active)
CN1[C@@H]2CC[C@H]1C[C@@H](OC(=O)C(CO)c1ccccc1)C2 (some centres not stated),scaled lipid accumulation score,[1],≤ 0
CN1[C@@H]2CC[C@H]1C[C@@H](OC(=O)[C@H](CO)c1ccccc1)C2 [L-Hyoscyamine],scaled lipid accumulation score,[1],≤ -0.07
COc1ccc(C(=O)OC2C[C@H]3CC[C@@H](C2)N3C)cc1OC (some centres not stated) [Convolamine hydrochloride],scaled lipid accumulation score,,0.027
CN1[C@@H]2CC[C@H]1C[C@@H](OC(=O)C(CO)c1ccccc1)C2 (some centres not stated) [Atropine sulfate],scaled lipid accumulation score,library stock concentration: 5.2 mM,0.019
same,scaled lipid accumulation score,[4],0.018
same,scaled lipid accumulation score,[1],0.196 and ≤ 0
CC(C(=O)OC1CC2CCC(C1)N2C)c1ccc(Br)cc1.O=C(O)/C=C\C(=O)O (configuration not stated) [PG-9 maleate],scaled lipid accumulation score,[1],0.958 (active)
CN1[C@@H]2CC[C@H]1C[C@@H](OC(=O)C(CO)c1ccccc1)C2 (some centres not stated) [Atropine],scaled lipid accumulation score,[3],≤ 0
same,scaled lipid accumulation score,[1],≤ 0
CN1[C@@H]2CC[C@H]1C[C@@H](OC(=O)[C@H](CO)c1ccccc1)C2 [Hyoscyamine (L)],scaled lipid accumulation score,,≤ 0
CN1[C@@H]2CC[C@H]1C[C@@H](OC(=O)C(CO)c1ccccc1)C2 (some centres not stated) [Atropine sulfate monohydrate],scaled lipid accumulation score,,0.118
CN1[C@@H]2CC[C@H]1CC(OC(=O)N1Cc3ccccc3NC1=O)C2 (some centres not stated) [DAU 5884 hydrochloride],scaled lipid accumulation score,[1],≤ -0.001
CNCC(O)c1ccc(O)c(OC)c1 (stereo not drawn) [Metanephrine hydrochloride DL],scaled lipid accumulation score,,0.001
"CCCCCC1OC1C/C=C\CCCCCCCC(=O)O (configuration not stated) [Leukotoxin B (12,13-EODE)]",scaled lipid accumulation score,library stock concentration: 100 uM,≤ -0.021
CCCCCC[C@H]1C(=O)O[C@H](C)[C@H](NC(=O)c2cccc(NC=O)c2O)C(=O)O[C@@H](C)[C@@H]1OC(=O)CC(C)C [Antimycin A],scaled lipid accumulation score,,0.274
